The results in this text go back to PubChem BioAssay.

A number with no mark means an inactive call. Activity calls are given as the source filed them.

The nature of this assay: fission yeast growth modulation, primary screen, strain 972, OD600, 24 h, no modulator (AID 1090).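 Further: basal condition with compound alone and no growth modifier present; test concentration not given here.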 The settings on record: S. pombe 972 growth, higher = more signal, called active from +8 up or from −8 down.
Take `CCCC=C(CCC)[C@@H](NS(=O)(=O)c1cccs1)c1ccc(C(=O)OC)cc1`: the z-score was -1.19.
`C[C@@]1([C@@H](NC(=O)c2ccccc2)c2ccc(-c3ccccc3)cc2)C[C@H]1C1CCCCC1`: the z-score is 0.443.
In the case of `C=CCC(OC(C)=O)[C@@H]1[C@@H](N(Cc2ccc(-c3cccc(C(F)(F)F)c3)o2)C(=O)Cc2ccc(F)cc2)c2cc(OCCCO)ccc2N1C(=O)Cc1ccc(OC)cc1` (stereo not given in full) it was 0.0138; in that of `COC(=O)c1c(CC[C@@H](CO)NC(=O)N[C@@H](C)Cn2cc(C3(O)CCCCC3)nn2)oc(C(C)=O)c1C(=O)OC`, -0.261.
On to `C=CCC(OC(C)=O)[C@@H]1[C@@H](N(Cc2ccc(-c3cccc(C(F)(F)F)c3)o2)C(=O)c2ccc(-c3ccccc3)cc2)c2cc(OCCCO)ccc2N1C(=O)c1ccc(-c2ccccc2)cc1` (stereo not given in full), for which the z-score is -0.0943.
To `COCCOC(=O)N1C(=O)[C@@]2(c3cc(C#Cc4ccc(OC)cc4)ccc31)[C@H](C(N)=O)[C@H]1C(=O)O[C@H](c3ccccc3)[C@H](c3ccccc3)N1[C@@H]2c1ccccc1OCCO` belongs 0.649.
To `CCN(CC)c1ccc(N2CC=CC34O[C@@H]5/C=C\CCCOC(=O)C5[C@H]3C(=O)N(CCO)[C@@H]4C2=O)cc1` (stereo not given in full) belongs -1.11; to `CC(C)N1C(=O)[C@@]2(Cc3ccccc31)c1ccccc1C(=O)N(C1CCCCC1)[C@H]2c1ccc(CO)cc1`, -0.34.
Take `CN(C)C(=O)[C@]1(Cc2ccccc2CN=[N+]=[N-])N=C(c2ccc(OCCCO)cc2)O[C@@H]1c1ccccc1CN=[N+]=[N-]`: the z-score was -0.16.
To `O=C1c2ccccc2[C@](Cc2ccccc2I)(C(=O)NC2CC2)[C@H](c2ccc(CO)cc2)N1Cc1ccccc1` belongs -0.388.
Take `COCCOC(=O)N1C(=O)[C@@]2(c3cc(C#CC4(O)CCCCCC4)ccc31)[C@H](c1ccc(O)cc1)N1[C@H](c3ccccc3)[C@H](c3ccccc3)OC(=O)[C@H]1[C@@H]2C(=O)Nc1nc2ccccc2s1`: the z-score was -0.0153.
On to `C=CCOC(=O)[C@H]1[C@@H]2C(=O)O[C@@H](c3ccccc3)[C@@H](c3ccccc3)N2[C@@H](c2ccc(OCCOC(=O)[C@@H]3C[C@@H]4C(=O)N5CCC[C@H]5C(=O)N4[C@@H]3c3cccc(OCCO)c3)cc2)[C@]12C(=O)Nc1ccccc12`, for which the z-score was 0.983.
To `C#CCN(CC=C(C)C)[C@H](CO)c1ccccc1` belongs -4.47.
To `C=C[C@H](COC(C)=O)N(C(=O)OC(C)(C)C)S(=O)(=O)c1ccc(Br)cc1` belongs -1.25; to `COc1ccc(C(O)C2C=CC3C(=O)N(c4ccccc4)C(=O)C3N2Nc2ccccc2F)cc1OCc1ccccc1` (stereo not given), 0.754; to `CCOC(=O)C1=CCC(c2ccc(C)cc2)N(S(=O)(=O)c2ccc(C)cc2)C1` (stereo not given), 1.59.
For the molecule `COCC(=C=CC[C@H](O)c1ccccc1OCCO)C[C@H](O)c1cc(Cl)cc(Cl)c1O`, the z-score is -20.3 (active).
In the case of `COCCOC(=O)N1C(=O)[C@@]2(c3cc(C#CC4=CCCCC4)ccc31)[C@H](C(=O)Nc1nc3ccccc3s1)[C@H]1C(=O)O[C@H](c3ccccc3)[C@H](c3ccccc3)N1[C@@H]2c1ccccc1OCCO` it was 0.812; in that of `CC(C)C[C@@H]1NC(=O)[C@H]2C[C@@H](C(=O)NCCCCCCN)[C@@H](c3ccc(O)cc3)N2C1=O`, -0.464; in that of `COCCCNC(=O)[C@@]1(Cc2ccccc2)N=C(c2ccc(OCCCO)cc2)O[C@H]1c1ccccc1`, -0.475.
To `CN(C)C(=O)[C@]1(Cc2ccccc2N=[N+]=[N-])N=C(c2ccc(OCCCO)cc2)O[C@@H]1c1ccccc1` belongs -2.29; to `CN1C(=O)C2C=CC(C(O)c3ccccc3)N(Nc3ccccc3)C2C1=O` (stereo not given), 0.807; to `CCOC(=O)C[C@H]1[C@H](OC(=O)Cc2ccc3c(c2)OCO3)[C@@H](NC(=O)c2ccc(-c3ccccc3)cc2)c2cc(OCCCO)ccc2N1C(=O)Cc1ccc(OC)cc1`, -1.09.
To `O=C1c2ccccc2[C@](Cc2ccccc2I)(C(=O)NC2CC2)[C@H](c2ccc(CO)cc2)N1C1CCCCC1` belongs 0.525.
On to `C=CCOC(=O)[C@@H]1[C@H]2C(=O)O[C@H](c3ccccc3)[C@H](c3ccccc3)N2[C@H](c2ccc(OCCOC(=O)[C@@H]3C[C@@H]4C(=O)N5CCC[C@H]5C(=O)N4[C@@H]3c3ccc(O)cc3)cc2)[C@@]12C(=O)Nc1ccc(I)cc12`, for which the z-score is 0.687.
